Screening results deposited in PubChem by National Center for Advancing Translational Sciences (NCATS).
ATXN viability – reduces viability in counter-screen for ATXN expression inhibitors; S2 cells (HEK-293 line with an ATXN2-luciferase reporter) viability, CellTiter-Fluor protease fluorescence, 24 h; Potency, µM (top dose mostly 56.7 µM), actives largely listed as cytotoxic; 400,000 compounds, 0.49% hits; further: nearly all actives have a fitted effect of over 40% in size
HepG2 viability – kills HepG2 cells in TGF-b inhibitor counter-screen; HepG2 CAGA-GFP viability, ATP luminescence, 18 h; Potency, µM (highest dose often 46.1 µM), actives largely listed as cytotoxic; 410,000 compounds, 0.76% hits
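CellTiter-Glo luminescence gave cytotoxicity after 18 hours at 37 degrees C. The cells were HepG2 CAGA-GFP in 1% FBS DMEM, stimulated with 500 pg/mL TGF-beta after compound addition. %Activity was normalised to no-cell wells (complete cell-killing) and DMSO (no toxicity), and curves were fitted and classified.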
ATXN2 expr inh – reduces ATXN2 reporter expression in HEK-293 cells | HEK-293 ATXN2-luciferase reporter, luminescence, 24 h | Potency, µM (top dose mostly 57 µM), most hits filed as inhibitors | 360,000 compounds, 0.72% hits; further: nearly all actives have a fitted effect of over 55% in size
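ATXN2-luciferase reporter cells (luciferase flanked by upstream and downstream ATXN2 gene portions) were treated 24 h at 37 °C with compounds at up to 57 uM. SteadyGlo luminescence gave expression; GF-AFC fluorescence gave viability.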
TGFb SMAD3 inh – TGF-b pathway inhibition; Potency, µM (titrated, usually from 46.1 µM), actives largely listed as inhibitors; HepG2 CAGA-GFP TGF-b/SMAD3 reporter, GFP fluorescence, 18 h; TGF-beta stimulated, 500 pg/mL final; 410,000 compounds, 1.2% hits; further: nearly all actives have a fitted effect of over 65% in size
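Using HEPG2 CAGA-GFP reporter cells at 1000 cells/well, we pinned test compounds, stimulated with recombinant TGF-beta (500 pg/mL final) and measured total well GFP after 18 h.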
Numbers stand for hits; i = inactive; ? = inconclusive; nt = no result shown; ! = not active in a repeat. A selection: hits, their analogues and other compounds. The true share with any hit is near 2.3%. The call rests on the fitted dose curve; in most records, active means well fitted curve in the direction sought with a large enough effect; inconclusive means small, poorly fitted or top-dose-only effect, or another doubt; inactive means no such curve, though single readings can be large; an effect the other way counts as inactive or inconclusive.

SMILES	ATXN viability	HepG2 viability	ATXN2 expr inh	TGFb SMAD3 inh
CN(C)CC/C=C1\c2ccc(F)cc2Sc2cc(F)c(Cl)cc21	?	18µM	nt	?
O=S(=O)(/C=C/C=C/S(=O)(=O)c1ccccc1)c1ccccc1	7.5µM	i	?	3.5µM
O=C(C[N+]1(CCc2ccccc2)CCOCC1)c1ccccc1	nt	i	nt	i
C/C(=N\NC(=O)C1CC1c1ccccc1)c1cccc([N+](=O)[O-])c1 (stereo not drawn)	i	i	i	11µM
COc1cc2nccc(Oc3ccc(NC(=O)C4(C(=O)Nc5ccc(F)cc5)CC4)cc3)c2cc1OC	nt	nt	19µM	nt
COC(=O)c1cn(Cc2ccccc2C)nn1	i	1.78µM	i	i
NC(=O)NN=Cc1ccc([N+](=O)[O-])o1	nt	nt	i	nt
Clc1cccc(Cc2c(-c3ccco3)nc3c4ccccc4ccn23)c1	?	nt	i	nt
Cc1cc2nc3ccc(=[N+](C)C)cc-3sc2cc1N	13µM	8.9µM	7.1µM	?
Cc1ccc(CN(CC(O)COc2cccc3[nH]cc(C)c23)C(C)(C)C)cc1 (stereo not drawn)	?	13µM	nt	?
O=C(Cc1cccc2ccccc12)NCC(=O)N1CCN(Cc2cccc(C(F)(F)F)c2)CC1	i	i	nt	11µM
COc1cccc(-c2nc(CS(=O)(=O)CC(=O)Nc3c(C)cccc3C)c(C)o2)c1	?	i	i	i
CCNc1nc(-c2sc(NC(=O)C(C)(C)C)nc2C)c(-n2cc(-c3ccccc3)nn2)s1	nt	nt	14µM	nt
CSc1oc(-c2ccc(F)cc2)nc1S(=O)(=O)c1ccc(F)cc1	i	i	i	i
COC(=O)N/N=C/c1ccc([N+](=O)[O-])s1	i	i	i	?
Cc1ccc(O)c(-c2cc(-c3ccccc3C)[nH]n2)c1	?	11µM	i	?
O=C(c1sc2cc(F)ccc2c1Cl)N1CCN(c2cccc(Cl)c2)CC1	i	i	i	i
Cc1ccc(-c2nc(Nc3cccc(O)c3)c3ccccc3n2)cc1	i	i	i	?
CC(C)N(C(=O)N1CCN(c2ccnc3cc(Cl)ccc23)CC1)C(C)C	?	i	25µM	i
Cc1nc2c(OCc3ccc(C(F)(F)F)cc3)cccn2c1N(C)Cc1cccs1	32µM	i	?	?
O=C1C2C3CCCC3=C3CCCC3C2C(=O)N1c1ccccc1Cl (stereo not drawn)	nt	i	nt	?
N#CN=c1snc(-c2ccccc2Cl)n1-c1ccccc1Cl	nt	i	nt	?
COc1ccccc1NCC(O)Cn1c2ccccc2c2ccccc21 (stereo not drawn)	i	i	i	12.6µM
C[n+]1c(-c2ccccc2)cc2c(=Cc3ccccc3)c3ccccc3n21	nt	i	9.5µM	18µM
O=C(Cn1cccn1)N1CCOc2c(cc(-c3ncc(C(F)(F)F)cc3Cl)cc2OCC2CCCO2)C1 (stereo not drawn)	i	nt	nt	nt
SMILES	ATXN viability	HepG2 viability	ATXN2 expr inh	TGFb SMAD3 inh
COC(=O)C1CCN(Cc2ccc3c(c2)CN(C(=O)c2cc(C)on2)CCO3)CC1	i	nt	nt	nt
CN1\C(=C/C=C/C=C/C=[N+](C)C)C(C)(C)c2ccccc21	18µM	i	nt	?
O=C(CNC(=O)C(c1ccccc1)c1ccccc1)OCC(=O)c1ccc2ccccc2c1	nt	i	nt	i
Cc1cccc(CN2CCc3nnc(C(C)NC(=O)C4CCOCC4)n3CC2)c1 (stereo not drawn)	i	nt	nt	nt
Cc1ccc(S(=O)(=O)N2CCN(c3nc(-c4cccs4)nc4cccnc34)CC2)cc1	nt	i	nt	i
CN1C/C(=C/c2cccnc2)C(=O)/C(=C/c2cccnc2)C1	?	i	20µM	2.8µM
COc1ccc(C(=O)N2N=C(c3cccs3)CC2c2ccccc2O)cc1 (stereo not drawn)	?	11.2µM	i	?
CC(C)S(=O)(=O)c1oc(-c2cccs2)nc1S(=O)(=O)c1ccc(F)cc1	nt	3.5µM	nt	2.5µM
COc1cc(=O)n2c(c1C(=O)NCc1ccco1)CCN(Cc1cc3ccccc3[nH]1)CC2	i	nt	nt	nt
Nn1cnnc1N/N=C/c1cccc(Cl)c1Cl	i	i	i	?
CCCCCCn1c(/C=C/c2ccccc2)nc2ccccc21	nt	i	nt	15.8µM
CCOC(=O)c1c(CN2CCN(C)CC2)n(C)c2cc(Br)c(OC)cc12	i	11µM	i	i
O=C(c1ccc2c(c1)OCO2)N(Cc1cc2cc3c(cc2nc1N1CCOCC1)CCC3)CC1CCCO1 (stereo not drawn)	i	nt	nt	nt
O=C(OCn1ncc(Cl)c(Cl)c1=O)c1ccc(C(F)(F)F)cc1	?	10µM	?	i
Ic1ccc(/C=C2\C=Cc3ccccc32)cc1	nt	i	nt	i
CC(C)CC(NC(=O)c1ccc(Cl)cc1)C(=O)OCC(=O)c1ccc2c(c1)NC(=O)CO2 (stereo not drawn)	22µM	3.2µM	25µM	11µM
CCCN(CC)C(CC)C(=O)Nc1c(C)cccc1C (stereo not drawn)	i	nt	nt	nt
Oc1ccc(Nc2nc(-c3ccccc3O)nc3ccccc23)cc1	?	i	nt	?
Nc1ccccc1Nc1ccccc1	i	20µM	i	?
COc1cc(C2CC(=O)c3c([nH]c(C(=O)OCCOC(C)C)c3C)C2)cc(OC)c1OC (stereo not drawn)	?	i	32µM	i
Cc1cccc(OCC(=O)NNC(=O)c2cc3ccccc3oc2=O)c1	i	3.2µM	i	?
CNC(=S)NNC(=O)c1sc2cc(C(F)(F)F)cnc2c1-c1cccnc1	i	i	i	i
CCn1c(-c2cccc(OC)c2)nc2cc(NC(C)=O)cc(C(=O)N(C)CC3COCCO3)c21 (stereo not drawn)	i	nt	nt	nt
O=S(=O)(c1ccccc1Br)N1CCN(c2nc(-c3cccs3)nc3ccccc23)CC1	nt	i	nt	i
CCOC(=O)C(C(=O)OCC)C(Nc1ccc(Br)cc1)c1ccccc1 (stereo not drawn)	i	11µM	i	?
SMILES	ATXN viability	HepG2 viability	ATXN2 expr inh	TGFb SMAD3 inh
Cc1cc(C(=O)N/N=C/c2ccc([N+](=O)[O-])cc2)c2ccccc2n1	i	i	?	i
CCCCC(=O)NC(c1ccc(Cl)cc1)c1ccc2cccnc2c1O (stereo not drawn)	i	i	7.94µM	?
COc1ccccc1NC(=S)NCCc1c[nH]c2ccccc12	i	i	i	i
C[N+]1(C)CCN(CC(O)(c2ccccc2)C2CCCCC2)CC1 (stereo not drawn)	i	nt	nt	nt
COc1ccc(-c2cc(C(=O)N3CCCCCC3)no2)cc1	i	i	i	i
COc1ccc(NCc2nnc(SCC(=O)Nc3nc(-c4ccccc4)cs3)n2-c2ccccc2)cc1	?	i	i	i
COc1ccccc1OCCn1c(CCNC(=O)C2CCCCC2)nc2ccccc21	nt	i	nt	i
COc1ccc(Nc2c3c(nc4ccccc24)CCC3)cc1	i	i	?	11µM
COc1ccc(OC)c(-c2ccnc(-n3ncc(C(=O)N(C)CCc4ccccn4)c3C)n2)c1	i	nt	nt	nt
CCN(C(=O)CCc1nc(-c2ccc(C)cc2)no1)c1cccc(Cl)c1	i	i	i	12.6µM
